Results from the supplement of paper PMC3334620.
The full ranking holds about 33,000 sequences; the median of “E-score (-0.5 to 0.5)” is about -0.0059, and the highest 2% start at about 0.26. Many of the other results were omitted from the sample, so the highest values are more common in it than they were.

Each sequence was assayed against T1, Cin5 (UniProt P40917) (assay: PBM E-score (8-mer binding enrichment) (E-score (-0.5 to 0.5)); higher = stronger / more preferred TF binding). Conditions: protein concentration: 100 nM; construct: GST-full length.
T1 sequence: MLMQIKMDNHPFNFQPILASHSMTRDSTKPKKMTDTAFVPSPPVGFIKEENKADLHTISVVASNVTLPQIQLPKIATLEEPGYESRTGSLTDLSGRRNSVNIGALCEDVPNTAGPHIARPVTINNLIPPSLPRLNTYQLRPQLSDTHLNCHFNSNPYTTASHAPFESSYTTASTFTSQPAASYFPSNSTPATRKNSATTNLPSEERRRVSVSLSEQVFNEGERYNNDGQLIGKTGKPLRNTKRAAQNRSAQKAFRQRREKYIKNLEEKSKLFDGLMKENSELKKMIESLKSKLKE
Description: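 Universal 'all 10-mer' protein binding microarrays (Agilent AMADID 015681) probed with GST-tagged S. cerevisiae TFs (full-length or DBD) made by in vitro transcription/translation (PURExpress), about 100-200 nM. Bound TF was detected with fluorescent anti-GST. Each ungapped 8-mer (which stands for itself and its reverse complement) is scored by the PBM enrichment score (E-score), a modified Wilcoxon-Mann-Whitney statistic from -0.5 to +0.5, computed with the Universal PBM Analysis Suite. Scale: above 0.35 generally sequence-specific binding.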

Sequence | PBM E-score
ATTTGGTA | 0.252
GTCACCGA | -0.12
ATATCGCC | 0.0352
TACTGCCA | 0.0854
CACCTTGA | 0.00105
CTCTAAAA | -0.125
TGGAACAA | 0.0669
ATTAGATA | 0.301
GATTAATA | 0.348
ATTACGAA | 0.295
AATGGGGA | 0.0144
AGTATATG | 0.183
CGATGACA | 0.0915
CATGCTTC | 0.0417
ATGAATGA | 0.143
GCAATCGA | 0.0191
CAGCTTGC | -0.0574
AAACCAAT | 0.188
AAAGCAGA | 0.178
AAATTAGA | 0.206
TAAACTAA | 0.252
GCGCGGGA | 0.012

Sequence | PBM E-score
AGGCTGAC | 0.0576
CGAAGACA | -0.0454
ACTTTTAA | 0.0259
CAATAGGC | -0.0915
ATGGACAG | -0.15
TTAAGTAA | 0.423
CATTTATC | 0.0882
AAGTCAGC | 0.293
CTAGGTTA | 0.118
AAACATAT | 0.269
CCCACCCA | 0.21
ATAAAAAT | 0.0935
ATACCTAC | 0.046
GTTCAAAA | -0.105
ATCACATG | 0.00787
TACCACCA | -0.0388
ATTAGCTA | 0.3
CTGCTGTC | -0.0623
ATTTTATA | 0.272
TCGTCGAA | -0.161
AGAAGGGC | -0.254
TATGTCAA | 0.294

Sequence | PBM E-score
CCGCGCGG | 0.307
CAAATGAA | -0.0217
AAATGATT | 0.294
CCGCGCGC | 0.0301
ATAACGAC | 0.238
GACCCATA | 0.222
AAAAGGAC | 0.0428
GCTTAAGA | -0.0654
ATTATTTC | 0.3
ACCCACAT | 0.0905
CGGGCTAA | -0.184
ATTCCGAG | 0.182
AACATAAG | 0.328
CGCAACTC | 0.103
AGCTTCGG | -0.187
TTAATAAA | 0.287
GATGCTTA | 0.0868
GTGGAAAA | 0.0919
ATTATCTG | 0.152
GTGCTCGA | -0.0887
GACCACTA | 0.171
ATACAAAT | 0.22

Sequence | PBM E-score
CTCCATTA | -0.0341
ACAGGCTA | -0.0671
CAGCTTAC | 0.312
GCCGTGAC | -0.0205
CTCGCGAC | 0.107
GCAAAAGC | -0.0287
AGGAGCCG | -0.317
AAAATGGG | -0.0874
ACGAACGG | 0.0374
ACTTTTAC | 0.273
ACCGCGCA | 0.151
CGTTTCTA | -0.00786
GGGAATCA | -0.0779
ATAATAAA | 0.24
CGTCTCTA | -0.21
ACGGAAAA | 0.161
AACTAGGT | 0.118
AATTTAGA | 0.0855
AATGATAA | 0.227
TCTAAACA | -0.115
